Bioassay records from PubChem.
Shown are actives, neighbours in structure and some others; about 4.8% of the full set was active somewhere.
D3 antag – blocks the human D3 dopamine receptor. max response, negative = inhibition, %. AID 652054. P35462. actives 2.5% (n = 360,000). D3R cells, DiscoveRx beta-arrestin luminescence, antagonist mode; stronger effect = lower value; in the data active = max response below about -50%; inconclusive = no clear call, values can overlap the other calls
Target sequence (P35462 whole entry, looked up): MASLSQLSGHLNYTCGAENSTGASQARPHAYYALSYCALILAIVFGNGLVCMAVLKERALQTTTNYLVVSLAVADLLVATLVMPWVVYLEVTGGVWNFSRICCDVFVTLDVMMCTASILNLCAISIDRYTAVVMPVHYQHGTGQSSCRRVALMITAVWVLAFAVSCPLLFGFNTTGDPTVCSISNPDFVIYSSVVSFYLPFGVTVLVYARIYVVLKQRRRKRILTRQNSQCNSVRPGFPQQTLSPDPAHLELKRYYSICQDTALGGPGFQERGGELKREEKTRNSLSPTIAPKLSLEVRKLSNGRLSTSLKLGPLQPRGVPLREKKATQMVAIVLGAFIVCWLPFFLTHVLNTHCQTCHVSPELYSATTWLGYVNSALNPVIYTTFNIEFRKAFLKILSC
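Cells plated overnight at 1500 cells/well, then exposed to library compounds with dopamine controls for 90 minutes at 37 degrees C. DiscoveRx reagent added for 30–60 minutes at room temperature; luminescence read, quantitative HTS format.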
ATXN viability – cell viability loss in ATXN counter-screen; S2 cells (HEK-293 line with an ATXN2-luciferase reporter) viability, CellTiter-Fluor protease fluorescence, 24 h; Potency, µM (doses to about 56.7 µM), most hits filed as cytotoxic; actives 0.49% (n = 400,000); AID 651635; note: nearly all actives have a fitted effect of over 40% in size
TGFb SMAD3 inh – blocks TGF-b signaling. actives 1.2% (n = 410,000). Potency, µM (titrated, usually from 46.1 µM), hits mostly inhibitors. HepG2 CAGA-GFP TGF-b/SMAD3 reporter, GFP fluorescence, 18 h; TGF-beta stimulated, 500 pg/mL final; note: nearly all actives have a fitted effect of over 65% in size
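GFP signal (ex488/em500-530) from TGF-beta-stimulated HEPG2 CAGA-GFP cells, 500 pg/mL final, 18 h at 37 degrees C in DMEM plus 1% FBS, normalized to unstimulated and DMSO-stimulated controls.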
ATXN2 expr inh – reduces ATXN2 reporter expression in HEK-293 cells; HEK-293 ATXN2-luciferase reporter, luminescence, 24 h; actives 0.72% (n = 360,000); Potency, µM (titrated, usually from 57 µM), usual class: inhibitors; note: nearly all actives have a fitted effect of over 55% in size
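ATXN2-luciferase reporter cells (luciferase flanked by upstream and downstream ATXN2 gene portions) were treated 24 h at 37 °C with compounds at up to 57 uM. SteadyGlo luminescence gave expression; GF-AFC fluorescence gave viability.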
HepG2 tox – counter-screen for TGF-b inhibitors: cytotoxicity in HepG2 cells. actives 0.76% (n = 410,000). Potency, µM (highest dose often 46.1 µM), most hits filed as cytotoxic. HepG2 CAGA-GFP viability, ATP luminescence, 18 h
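CellTiter-Glo luminescence gave cytotoxicity after 18 hours at 37 degrees C. The cells were HepG2 CAGA-GFP in 1% FBS DMEM, stimulated with 500 pg/mL TGF-beta after compound addition. %Activity was normalised to no-cell wells (complete cell-killing) and DMSO (no toxicity), and curves were fitted and classified.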
DRD3 agonist – agonists of human D3 dopamine receptor; max activation, %; actives 0.58% (n = 410,000); P35462; AID 652048; D3R DiscoveRx beta-arrestin cells, luminescence, 90 min; in the data active = max activation above about 30%
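Agonist mode: compounds and dopamine controls were applied to plated cells for 90 min at 37 degrees C after an overnight attachment at 1500 cells/well. Luminescent read-out followed 30 - 60 minutes at room temperature with DiscoveRx detection reagent.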
Numbers stand for hits; n = inactive; u = inconclusive; x = no result shown; ! = repeats disagree; [ ] = another dose, or the depositor's remark. Unless noted, calls come from the whole dose curve; as a rule, active = well fitted curve in the direction sought with a large enough effect; inconclusive = small, poorly fitted or top-dose-only effect, or another doubt; inactive = no such curve, though single readings can be large; an effect the other way counts as inactive or inconclusive.

SMILES | D3 antag | ATXN viability | TGFb SMAD3 inh | ATXN2 expr inh | HepG2 tox | DRD3 agonist
Cc1ccc(C)c(N/C(N)=N/c2nc(C)cc(C)n2)c1 | n | n | n | n | n | n
CCn1nc(C)c(CN2Cc3ccccc3OC(c3ccccc3OC)C2)c1C (configuration not stated) | x | n | x | x | x | x
COC(=O)c1c(-c2cccs2)csc1NC(=O)COc1ccc(C(C)C)cc1 | x | x | x | x | n | n
CS(=O)(=O)NCCCNc1ccc(Cl)cc1[N+](=O)[O-] | -50.5 | n | n | n | n | n
COc1cccc2c1C(=O)c1c(O)c3c(c(O)c1C2=O)CC(O)(C(C)=O)CC3OC1CC(O)C(O)C(C)O1 (configuration not stated) | n | 19µM | n | u | n | n
C=C1CC2(CC(c3ccccc3)OC(c3ccccc3)C2)OC1=O (configuration not stated) | n | x | u | u | 11µM | n
CC(C)(C)COc1ccc(-n2cc(C(=O)O)cn2)cc1C#N | x | x | x | n | x | x
c1ccc(-c2nnc(SCCC3OCCCO3)o2)cc1 | n | n | n | n | n | 103
O=C(N/N=C/c1ccccc1)c1[nH]c2ccc(Br)cc2c1-c1ccccc1 | -89 | u | u | n | n | n
COCCn1c(C)cc(C(=O)CSc2nnnn2C2CCCC2)c1C | n | n | n | 14.1µM | n | n
O=C(NCC1Cc2cccc(-c3cccnc3)c2O1)c1cc(-c2ccccc2)n[nH]1 (configuration not stated) | x | n | x | x | x | x
CCOc1ccccc1CNc1ccc(O)cc1 | n | u | 16µM | n[11.3 µM] | n | n
COc1ccc(NC(=O)c2cnc3cc(C)ccn3c2=O)c(OC)c1 | x | n | n | n | n | n
CN1CCN(CC(O)COC(c2ccccc2)c2ccccc2)CC1 (configuration not stated) | n | n | n | n[11.3 µM] | n | n
COc1ccc(N(CC(=O)Nc2cc(Cl)ccc2C)S(=O)(=O)c2c(C)noc2C)cc1 | n | n | 11µM | n | n | n
CC(C)NC(=O)[C@@H]1C[C@@H](Sc2ccccn2)CN1C1CCN(C)CC1 | x | n | x | x | x | x
COC(=O)c1cc(Br)c(=O)n(Cc2ccco2)c1 | -52 | n | n | n | n | n
COc1cccc(CNC(=O)c2oc3ccc4c(c3c2C)C(=O)CC(C)(C)O4)c1OC | x | x | x | x | n | n
COc1ccc(-c2nc(SCC(=O)c3ccc(OC)c(Br)c3)n[nH]2)cc1 | x | x | n | x | n | n
C=CCn1c(CNc2ccc(C)cc2)nnc1SCC(=O)N/N=C/c1ccc(O)cc1O | n | n | u | 20µM | n | n
COc1ccc(Cl)cc1Cn1c(C)c(C(=O)NCc2ccc(C#N)cc2)sc1=O | -50 | n | n | n | n | n
O=C(NC1CCN(Cc2ccccc2)CC1)C1COc2ccccc2O1 (configuration not stated) | -78 | n | n | n | n | n
O=C(/C=C/c1ccccc1)Nc1cc(-c2nc3ccccc3o2)ccc1Cl | x | n | u | n | n | n
COc1cc(OC)c(OC)cc1CNC(=O)c1ccc(COc2ccccc2)cc1 | n | n | n | n | n | 31
COC(=O)[C@@H]1[C@H]2C[C@H]3c4[nH]c5ccccc5c4CCN3C[C@@H]2CC[C@@H]1O | -78 | n | n | n | n | n
SMILES | D3 antag | ATXN viability | TGFb SMAD3 inh | ATXN2 expr inh | HepG2 tox | DRD3 agonist
CCN1CCN(CCNC(=O)c2ccc(/C=C3/Sc4ccccc4N(Cc4ccccc4C)C3=O)cc2)CC1 | n | u | 17.8µM | u | n | n
CCOC(=O)N1CCC(c2cc(=O)n3[nH]c(C)c(-c4ccc(F)cc4)c3n2)CC1 | n | n | n | 32µM | n | n
Cc1ccc(CCNC(=O)c2ccc3c(c2)N(Cc2ccccc2F)C(=O)c2ccccc2S3=O)cc1 (configuration not stated) | x | n | n | n | n | n
O=C(Nc1ccccc1C(=O)N1CCN(Cc2ccccc2)CC1)c1ccc(F)cc1 | n | n | n | n | n | n
O=C(CN1CCN(S(=O)(=O)c2cccc(Br)c2)CC1)NCCc1cccs1 | n | n | n | n | n | n
COc1ccc(Cc2nnc(C(=O)NCCCN3CCN(c4ccccc4F)CC3)o2)cc1OC | x | u | n | n | n | n
COc1cc(OC)c(NC(=O)N2CCCn3nc(C)cc32)cc1Cl | x | n | n | n | n | n
CCN(CC)CCC(c1ccc(N(C)C)cc1)c1c(OC)cc(OC)c2c1OC(=O)CC2c1ccc(N(C)C)cc1 (configuration not stated) | x | x | n | x | n | x
COc1ccc(C2CC(=O)c3cc(-c4nc(-c5ccc(Cl)cc5)c(C)s4)c(=O)[nH]c3C2)cc1 (configuration not stated) | x | n | n | n | n | n
Clc1ccc(SCCOCCN2CCCCCC2)cc1 | -115 | n | n | x | n | n
COc1ccc(C)cc1NC(=O)c1cc(S(=O)(=O)N2CCC(C)CC2)cn1C | x | n | n | n | n | n
Cc1ccc(Cl)cc1NC(=O)c1ccc(NC(=O)N2CCSc3ncccc32)cc1 | x | x | n | x | n | n
COc1cc(C(C)=O)ccc1OCc1cn(CC(=O)c2ccc(O)cc2)nn1 | -72.0 | n | n | n | n | n
COc1ccc(CN2CCOc3ccc(CN4CCC(Oc5cccnc5)CC4)cc3C2)cc1C | x | n | x | x | x | x
COc1cc2c(cc1OC)CN(C(=O)c1ccc([N+](=O)[O-])o1)CC2 | n | n | 12.6µM | n | n | n
Nc1c(N(CCC2=CCCCC2)C(=O)COc2ccc(F)cc2)c(=O)[nH]c(=O)n1Cc1ccccc1 | n | x | 7.9µM | u | 8.9µM | n
COc1ccc2cc1Oc1ccc(cc1)CC1c3c(cc(OC)c4c3Oc3cc5c(cc3O4)CCNC5C2)CCN1C (configuration not stated) | n | 8.44µM | 10µM | 10.6µM | n | n
CC(O)(c1cccc(F)c1)c1nc(/C=C/c2ccccc2)cs1 (configuration not stated) | -88 | n | u | n | n | n
O=C(Cn1cnc2c(OCc3ccccc3)ncnc21)NCc1ccccn1 | -67 | n | n | n | n | n
CCOC(=O)c1[nH]c2ccc(OC)cc2c1NC(=O)CCN1CCSCC1 | n | n | n | n | n | n
Cc1ccc(NC(=O)CN2C(=O)COc3ccc(S(=O)(=O)N4CCCC4)cc32)cc1C | n | u | n | n | n | n
c1ccc(-c2ccccc2OCCCCN2CCCCC2)cc1 | -71 | u | n | n | n | n
